From PubChem BioAssay (NCI)
Compounds without any hit were thinned out: in the full panel of roughly 83,000, 20% have a hit.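 48-hour exposure, single concentration, 96-well plates; percent growth endpoint where 0 means no net growth. Active: below 10.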 Unmarked numbers belong to inactive results. Calls of active or inactive are those of the source.

tested on: SR leukemia; test: NCI-60 one-dose screen, 48 h (100 = growth as untreated, 0 = no growth, -100 = all killed); conditions: 10 µM
Method: Growth inhibition of the SR human tumor cell line is measured as a screen for anti-cancer activity. Cells are grown in 96 well plates and exposed to the test compound for 48 hours. Compounds are tested at a single concentration, which is 10^-5 M for most compounds. The reported endpoint is percent growth (GI% or GIPRCNT), where numbers from 0 - 100% represent growth inhibition, and numbers from -100% - 0 represent cell death. For example, a value of 40 represents 60% growth inhibition. A value of 0 means no net growth occurred over the course of the experiment. A value of -40 indicates 40% of cells at the beginning of the experiment died by the end of the experiment. A value of -100 means all cells are dead at the end of the experiment.
NCI-60 Human Tumor Cell Lines Screen was performed using the standard one-dose NCI protocol, which is described in more detail at https://dtp.cancer.gov/discovery_development/nci-60/default.htm.
Compounds with GIPRCNT values below 10 were considered active. Activity score was based on GIPRCNT using the following formula: […]
Score is 0 for GIPRCNT values of 100 or above, 50 for GIPRCNT values of 0, and 100 for GIPRCNT values of -100.

Structure (SMILES) | growth
COc1cccc(O)c1O | 29.9%
O=[N+]([O-])c1cccc2nsnc12 | 99.8%
C/C(=N/NC(N)=O)c1ccco1 | 87.3%
CC(=O)N(C)c1ccc([N+](=O)[O-])cc1 | 105%
CCC(C)(O)c1ccc(C)cc1 (stereo not given) | 105%
C/C(=C\c1ccc([N+](=O)[O-])cc1)C(=O)O | 96.3%
NC(C(=O)O)c1ccc([N+](=O)[O-])cc1 (stereo not given) | 113%
COc1cc(OC)c2ccc(=O)oc2c1 | 125%
CCOC(=O)c1ccc(Nc2sc(C(=O)c3cccc([N+](=O)[O-])c3)c(N)c2C#N)cc1 | -28.3% (active)
CCOC(=O)c1ccc(NC(=S)P(=O)(c2ccccc2)c2ccccc2)cc1 | 69.3%
NC(=O)N/N=C\c1ccco1 | 107%
CCCCCCCCCCC1CO1 (stereo not given) | 98.5%
C=CCc1cc(C(C)=O)cc(OC)c1O | 113%
O=C(N/N=C\c1cc(Br)cc(Br)c1O)N/N=C/c1cc(Br)cc(Br)c1O | -18.4% (active)
C#Cc1cccc(NC(=O)c2ccc(Cl)cc2Cl)c1 | 115%
CCOC(=O)Nc1cc2c(c(N)n1)N=C(c1ccccc1)CO2 | 6.89% (active)
CN(C)CCN(Cc1ccccc1)c1ccccc1 | 88.1%
CC(=O)OC(C(=O)O)c1ccccc1 (stereo not given) | 104%
Brc1cnc2ccccc2c1 | 103%
COc1ccccc1NC(=O)c1cc2cc(Br)ccc2cc1O | -5.13% (active)

Structure (SMILES) | growth
CC(=O)NC(N)=S | 90.4%
c1cc[n+](C2c3ccccc3C([n+]3ccccc3)c3ccccc32)cc1 (stereo not given) | 50.6%
COc1ccc(C(O)c2ccccc2)cc1 (stereo not given) | 102%
CN(c1ccccc1)c1ncnc2c1ncn2C | 98.2%
CC(C)=NNc1ccc([N+](=O)[O-])cc1[N+](=O)[O-] | 90.6%
Cc1cccc(CO)c1 | 109%
CC(C)=C(NC(=O)c1ccccc1)C(=O)O | 95.4%
O=C(O)CCCC(=O)O | 94.7%
O=c1cc(-c2ccccc2)[nH]c(=S)[nH]1 | 91.9%
Clc1ccc(-c2n[nH]c3c2Cc2ccccc2-3)cc1Cl | 112%
O=[N+]([O-])c1ccc(Sc2ccncn2)c([N+](=O)[O-])c1 | 30.6%
Cc1cc(/C=C/c2ccc3cc(N(C)C)ccc3[n+]2C)c(C)n1-c1ccccc1 | 2.29% (active)
CO[C@H]1C[C@@H]2CC[C@@H](C)[C@@](O)(O2)C(=O)C(=O)N2CCCC[C@H]2C(=O)O[C@H]([C@H](C)C[C@@H]2CC[C@@H](O)[C@H](OC)C2)CC(=O)[C@H](C)C=C(C)[C@@H](O)[C@@H](OC)C(=O)[C@H](C)C[C@H](C)/C=C/C=C/C=C1C | 23.7%
Nc1ccc(C(=O)c2ccc(N)c(Br)c2)cc1Br | 26.1%
Cc1cc(C(O)(c2ccc(Nc3ccccc3)cc2)c2ccc(Nc3ccc(S(=O)(=O)O)cc3)cc2)ccc1N (stereo not given) | 7.14% (active)
Cc1cc(O)ccc1O | 104%
CC1(C)Nc2cccc3c(N=Nc4ccc(N=Nc5ccccc5)c5ccccc45)ccc(c23)N1 | 107%
O=C(N/N=C/c1ccccc1O)Nc1nn[nH]n1 | 102%
CCCCC(CC)COC(C)=O (stereo not given) | 103%
O=C1N(C[P+](c2ccccc2)(c2ccccc2)c2ccccc2)CCCN1C[P+](c1ccccc1)(c1ccccc1)c1ccccc1 | 89%
